# Reference: PubChem BioAssay AID588493 (Sanford-Burnham Center for Chemical Genomics, 2011)
# The campaign covered roughly 360,000 compounds. About 2,100 (0.58%) were called active. The sample holds actives, similar compounds and a random draw of the others, so the mix is not that of the screen. Values without a mark were called inactive.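 The calls were made as follows: active = inhibition at 20 µM, scaled to each plate's controls, above about 33% (limit read from the data); inactive = the rest.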
# Molecular target: 26S proteasome non-ATPase regulatory subunit 14 (Homo sapiens) (UniProt O00487)
# Test: Rpn11 (PSMD14) deubiquitinase inhibitors, primary screen, biochemical, fluorescence polarization, uHTS (AID 588493)
# Conditions: human 26S proteasome, Ub4-pepOG fluorescence polarization; at 20 µM; active compounds read high; 20S core pre-blocked with epoxomicin
# 26S proteasome non-ATPase regulatory subunit 14 (Homo sapiens), sequence (O00487 whole entry, looked up): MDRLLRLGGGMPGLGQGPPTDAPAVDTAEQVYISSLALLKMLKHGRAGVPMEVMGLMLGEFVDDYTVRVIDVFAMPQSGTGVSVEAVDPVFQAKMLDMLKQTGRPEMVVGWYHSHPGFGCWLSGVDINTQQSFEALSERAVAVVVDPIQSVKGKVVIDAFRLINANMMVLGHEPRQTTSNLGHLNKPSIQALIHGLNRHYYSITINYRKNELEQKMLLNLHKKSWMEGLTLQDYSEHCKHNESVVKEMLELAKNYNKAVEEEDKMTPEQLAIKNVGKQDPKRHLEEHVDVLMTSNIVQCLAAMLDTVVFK
row,SMILES,inhibition
1,COc1cccc(NC(=O)CC(c2ccc(OC(C)C)cc2)c2ccccc2OC)c1 (stereo not drawn),-1.6%
2,Cc1ccc(N=Cc2c(O)cc(C)oc2=O)c(C)c1,40.7% (active)
3,C=CCn1c(SCC(=O)NC(=O)Cc2ccccc2)nc2ccccc2c1=O,0.5%
4,N#C/C=C1\Sc2ccccc2C(=O)N1CC(=O)N1CCN(S(=O)(=O)c2ccccc2)CC1,5.4%
5,CCCOC(=O)c1ccc(N2C(=O)c3ccccc3C2=O)cc1,0.9%
6,CCOC(=O)CSc1nnc(CNC(=O)Cc2ccccc2)n1-c1ccccc1OC,0.1%
7,O=C(Nc1ccc(OCCO)cc1)c1csc([C@H]2C[C@H](O)[C@@H](CO)O2)n1,0.7%
8,COc1ccc(N(CCC(=O)NCCc2ccccc2)S(=O)(=O)c2ccc(C)cc2C)cc1,3.7%
9,O=C(CN1CCc2cc3c(cc2C1)OCCCO3)Nc1ccccc1,1.3%
10,COC(=O)C1=C(C)NC(=O)/C1=C/c1ccc(CNS(=O)(=O)c2ccc(C)cc2)o1,-0.8%
11,Cc1cc(N)n2nc(-c3ccc(C(C)(C)C)cc3)cc2n1,8.7%
12,CCCCCOc1ccc(/C=C/C(=O)NCCc2nc3ccccc3[nH]2)cc1OC,-4.2%
13,COc1cccc(NC(=O)C(C)Oc2ccccc2)c1 (stereo not drawn),112% (active)
14,CC(O)c1nc2ccccc2n1Cc1ccc([N+](=O)[O-])cc1 (stereo not drawn),1.9%
15,CC(=O)Nc1ccccc1Sc1ccc2c3c(cccc13)C(=O)N(c1ccc(C)cc1)C2=O,48.3% (active)
16,Cc1ccc(NC(=O)CN2CCc3ccccc3C2)cc1C,7.2%
17,C=CC1=C(C(=O)O)N2C(=O)[C@@H](NC(=O)/C(=N/OCC(=O)O)c3csc(N)n3)[C@H]2SC1,45.1% (active)
18,CCN(CC)S(=O)(=O)c1ccc2nc(CSc3nnnn3-c3ccc(O)cc3)[nH]c2c1,0.9%
19,Cc1nnc(SC(C)C(=O)c2c[nH]c3ccccc23)n1C1CC1 (stereo not drawn),-0.9%
20,Cc1c(C=O)n(C)n(-c2ccccc2)c1=O,8.1%
21,Cc1nnc(N(Cc2ccco2)C(=O)c2ccno2)s1,15%
22,CCOC(=O)c1cc(NC(=O)SCC(=O)O)c(C)nc1C,1%

row,SMILES,inhibition
1,Cn1c2ccc(F)cc2c2nnc(NN)nc21,5.1%
2,C=CCc1ccc(OCCOc2cccc(/C=N/n3cnnc3)c2)c(OC)c1,-5.7%
3,Cc1ccc(/C=N/NC(=O)C2=NNC(c3ccccc3)(c3ccccc3)C2)c(O)c1,3.5%
4,CCN1CCN(c2cc3nc(C)n(Cc4ccccc4)c(=O)c3cc2NC(=O)c2ccccc2F)CC1,47.3% (active)
5,NC(=O)Cc1ccc2sc(-c3ccccc3)nc2c1,4.7%
6,CCc1ccc(-c2cc(C(=O)NCc3ccco3)c3ccccc3n2)s1,40.1% (active)
7,Cc1cccc(Nc2ccccc2C(=O)NCc2ccco2)c1C,0.1%
8,COc1ccc(NC(=O)CN(C)C(=O)c2cc(C)oc2C)cc1,-18.9%
9,CC(C)CC1C(=O)N(Cc2cn(Cc3ccco3)nn2)CCS(=O)(=O)N1Cc1ccc(-c2ccc(Cl)c(Cl)c2)cc1 (stereo not drawn),59.9% (active)
10,COc1ccc(-n2c(SCC(=O)Nc3sc4c(c3C#N)CCCC4)nnc2-c2ccc(O)cc2)cc1,59.6% (active)
11,O=C1N=C(N2CCc3ccccc3C2)S/C1=C\c1ccc(O)cc1,-9.2%
12,Cc1c(NC(=O)CSc2nnnn2-c2ccc(C(=O)O)cc2)c(=O)n(-c2ccccc2)n1C,-4.2%
13,Cc1cc[n+](-c2[nH]c(=O)sc2/C=N/NC(=O)c2ccccc2[O-])cc1C,-29.4%
14,COc1ccc(NC(=O)C(CC(C)C)NS(=O)(=O)c2ccc3c(c2)CCN3C(C)=O)cc1OC (stereo not drawn),6.4%
15,CCOc1cc(NC(=O)c2ccccc2C(=O)O)c(OCC)cc1NC(=O)c1ccccc1F,1.8%
16,CSc1nccc(NC(=O)c2ccc(C(C)(C)C)cc2)n1,0.3%
17,O=C(NCc1ccc(Cl)cc1)C1CCN(S(=O)(=O)c2cccs2)CC1,4.3%
18,Cc1cc(OCCOc2cccc3cccnc23)c(C)cc1Cl,-1.8%
19,O=C(Cc1ccc(F)cc1)N1CCN=C1SCc1cccc([N+](=O)[O-])c1,3%
20,CCOC(=O)CSc1nc2ccc(C)cc2n2cnnc12,3.8%
21,Cc1cc2cc(CNC(=O)c3cccs3)ccc2[nH]1,3.4%
